Structures are written as SMILES. Calls of active or inactive are those of the source. The call rests on the fitted dose curve; in most records, active means well fitted curve in the direction sought with a large enough effect; inconclusive means small, poorly fitted or top-dose-only effect, or another doubt; inactive means no such curve, though single readings can be large or run the other way. Peptide text beside a SMILES is read from it.

A short description of this assay: Cellular Toxicity (caspase-3) BJ (AID 658). Conditions: BJ fibroblasts, luminescence, normalized: DMSO 0%, staurosporine 100%; series mostly up to 91.7 µM. The text has this:
NIH Chemical Genomics Center [NCGC]
NIH Molecular Libraries Screening Centers Network [MLSCN]
National Institutes of Environmental Health Sciences [NIEHS]
National Toxicology Program [NTP]
We have developed a 1536-well cell-based assay for quantitative high throughput screening (qHTS) against a number of cell lines to determine in vitro caspase 3/7 activity of small molecules. This particular assay uses BJ cell line which is derived from normal human foreskin fibroblast.
NCGC Assay Protocol Summary:
The Caspase-Glo 3/7 assay (Promega) is a homogeneous method to measure caspase-3 and caspase-7 activities in cultured cells. The quantitation of caspase 3/7 activity is based on the cleavage of a peptide-aminoluciferin substrate. After caspase cleaves the substrate the free aminoluciferin is liberated and serves as the substrate of luciferase, which generates the light. The luminescent signal is proportional to amount of caspase 3/7 activity present.
Using the Caspase-Glo 3/7 assay, the amount of caspase 3/7 activity was measured in the BJ cell line with complete culture medium following compound treatment for 16 hours. The assay was performed in opaque white 1536-well plates. In the screen, staurosporine and tamoxifen were used as positive controls. Library compounds were measured for their ability to cause the activation of caspase 3/7 in the cell line, as reflected by an increase in luminescence signal, in a concentration-dependent manner. Data were normalized to the controls for basal activity (DMSO only) and 100% stimulation (10 uM staurosporine). AC50 values were determined from concentration-response data modeled with the standard Hill equation.
qHTS protocol for caspase 3/7 assay in the BJ cells
[Step] [Parameter] [Value] [Description]
1. Reagent; 5 uL; 1000 the BJ cells/well
2. Time; 5 hr; 37 °C incubation
4. Controls; 23 nL; Tamoxifen 0.23 uM to 100 uM & staurosporine 1.4 pM to 100 uM
5. Time; 16 hr; 37 °C incubation
6. Reagent; 5 uL; Caspase-Glo 3/7 reagent
7. Time; 1 hr; Room Temperature
8. Detection; Luminescence; Viewlux plate reader
Keywords: caspase 3/7, apoptosis, the BJ cell line, luminescence, NTPHTS, NTPHTS_NCGC, NIEHS, EPA, DSSTox, MLSMR, MLSCN, NIH Roadmap, qHTS, NCGC
Consider `CN(C)c1ccc2nc3ccc(=[N+](C)C)cc-3sc2c1`, for which the compound was classed as inactive.

With `CC(=O)Nc1ccc(O)cc1`, the call was inactive.

As to `Nc1ccc(S(N)(=O)=O)cc1`, the call was inactive.

For the compound `Cc1ccc(C)c(OCCCC(C)(C)C(=O)O)c1`, the outcome was inactive.

Take `CCCCC(CC)COC(=O)C(C#N)=C(c1ccccc1)c1ccccc1` (stereo not drawn): the outcome was inactive.

As to `CCCc1cc(=O)[nH]c(=S)[nH]1`, the compound was called inactive.

Regarding `CCc1nc(N)nc(N)c1-c1ccc(Cl)cc1`, the result was inactive.

As to `CS(=O)(=O)OCCCCOS(C)(=O)=O`, the compound was called inactive.

`COC(=O)[C@H](Cc1ccccc1)NC(=O)[C@@H](N)CC(=O)O` (H-Asp-Phe-OMe): the outcome was inactive.

Turning to `c1ccc2[nH]c(-c3cscn3)nc2c1`, the result was inactive.

As to `Cc1cc(O)c2c(c1)C(=O)c1cc(O)cc(O)c1C2=O`, the call was inactive.

In the case of `COc1c2occc2cc2ccc(=O)oc12`, the compound was classed as inactive.

Turning to `NS(=O)(=O)c1cc(C(=O)O)c(NCc2ccco2)cc1Cl`, the result was inactive.

The values above are taken from PubChem BioAssay (NCATS).
